# Most compounds without a hit are left out; they make up all but 11% or so of the library.
# BAZ2B block: inhibitors of human BAZ2B bromodomain; Q9UIF8; AlphaScreen BAZ2B-H3K14Ac peptide displacement; Potency, µM (top dose mostly 114 µM), actives largely listed as inhibitors; 360,000 tested, 4.4% active; AID 504333; also: nearly all actives have a fitted effect of over 60% in size
#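 AlphaScreen displacement of biotin-H3(5-23)K14Ac peptide (50 nM final) from BAZ2B (50 nM final) in PBS pH 7.4, 0.01% Tween-20; complex preformed 30 min RT, then compounds (top 110 uM) 30 min RT, beads 20 min dark.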
# PLK1 PBD inh: PLK1 (human) polo-box domain binding inhibition; Potency, µM, most hits filed as inhibitors; Plk1 PBD binding of FITC phosphopeptide, fluorescence polarization; AID 720504; 360,000 tested, 2.8% active; also: series mostly up to about 57 µM; nearly all actives have a fitted effect of over 65% in size
# JMJD2A Tudor inh: blocks the human JMJD2A Tudor domain; AlphaScreen JMJD2A-Tudor / H3K4me3 peptide binding; Potency, µM (titrated, usually from 114 µM), most hits filed as inhibitors; 390,000 tested, 4.4% active; AID 504339; also: nearly all actives have a fitted effect of over 50% in size
# HP1b binding inh: blocks HP1-beta chromodomain binding to methylated histone tails; AlphaScreen HP1-beta / biotin-H3K9me3 peptide binding; 390,000 tested, 0.56% active; Potency, µM (titrated, usually from 114 µM), usual class: inhibitors; P83916; AID 540317; also: nearly all actives have a fitted effect of over 70% in size
#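 AlphaScreen: HP1-beta (50 nM) preformed 30 min with biotin-H3(1-18)K9me3 peptide (50 nM) in PBS pH 7.4, 0.01% Tween-20. Compound added for 30 min at RT, then streptavidin donor/nickel chelate acceptor beads (10 ug/mL) for 30 min.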
# G9a inh: blocks human histone lysine methyltransferase G9a; Potency, µM (highest dose often 102 µM), actives largely listed as inhibitors; Q96KQ7; 350,000 tested, 8.8% active; G9a H3K9 monomethylation, AlphaScreen, 2 h; also: nearly all actives have a fitted effect of over 75% in size
#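 Signal arises when biotinylated H3K9 peptide, once monomethylated, bridges streptavidin donor and antibody-captured acceptor beads. Enzyme at 20 nM was preincubated 15 min with test compounds; peptide 500 nM and SAM 20 uM then reacted for 2 h.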
# VDR inh: vitamin D3 receptor (human) inhibition | P11473 | VDR-SRC2-3 peptide fluorescence polarization, 2 h | Potency, µM, actives largely listed as inhibitors | 400,000 tested, 0.93% active | AID 504847
#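 Signal is fluorescence polarization, reporting how far test compounds block the interaction of VDR with the SRC2-3 coregulator peptide after a 2 h room-temperature incubation.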
# A number is an active result; - = inactive; ? = inconclusive; . = no result shown; ! = not active in a repeat; [ ] = remark or other dose. Calls follow the shape of the dose curve; as a rule, active = well fitted curve in the direction sought with a large enough effect; inconclusive = small, poorly fitted or top-dose-only effect, or another doubt; inactive = no such curve, though single readings can be large; an effect the other way counts as inactive or inconclusive.
SMILES,BAZ2B block,PLK1 PBD inh,JMJD2A Tudor inh,HP1b binding inh,G9a inh,VDR inh
CN(C)c1ccc(N=Cc2nc(-c3ccccc3)oc2OC(=O)c2cccc(Cl)c2)cc1,-,-,-,-,8.9µM,-
C/C(=N\O)C(=O)NCc1ccccn1,-,-,-,-,-,-
CC(C)(C)c1ccc(-c2nc(SCCOc3ccc(Cl)cc3)n3[nH]c(=O)cc3n2)cc1,50µM,.,?,-,-,-
c1ccc(CNc2ccc3ccccc3n2)nc1,-,-,8.9µM,-,-,-
Cc1ccccc1N=C1NC(=O)/C(=C/c2cccn2C)S1,?,-,40µM,?,45µM,-
Cc1cc(C(=O)CN2C(=O)NC3(CCCc4ccccc43)C2=O)c(C)n1Cc1cccs1 (stereo unspecified),-,-,-[11.4 µM],-,-,-
CCN(CC)C(=O)c1[nH]cnc1C(=O)N[C@H](C)c1ccccc1,-,-,89.1µM,-,-[0.501 µM],-
CC(C)OP(=O)(OC(C)C)C(O)c1cccc([N+](=O)[O-])c1 (stereo unspecified),-,-,-,-,-,-
COc1cc(C2Nc3ccccc3-c3nnc(SCc4ccc(C)cc4)nc3O2)cc(OC)c1O (stereo unspecified),?,.,?,-,7.08µM,-
Cc1c(NC(=O)C(C)OC(=O)c2cc(Cl)nc(Cl)c2)c(=O)n(-c2ccccc2)n1C (stereo unspecified),-,-,-,-,-,-
Cc1cccc(N2CCN(C(=O)C3CCC(=O)N(C4CC4)C3)CC2)c1C (stereo unspecified),-,7.52µM,?,-,-,?
CC1(C)O[C@H]2CC(=O)OC[C@@]23C1CC(=O)[C@]1(C)C3CC[C@@]2(C)[C@H](c3ccoc3)OC(=O)[C@H]3O[C@]321 (stereo partly specified),-,-,-,-,-[12.7 µM],-
Cc1cc(OC(=O)c2cccc(Br)c2)c([N+](=O)[O-])c(=O)[nH]1,?,-,-,-,?,-
CCCCN(C(=O)COc1ccc(F)cc1)c1c(N)n(CC(C)C)c(=O)[nH]c1=O,.,-,.,.,.,.
COc1ccc(S(=O)(=O)Nc2nnc(CC(C)(C)C)s2)cc1,-,29.9µM,-,-,35.5µM,-
O=C(CCCCCn1c(=O)c2sccc2n(Cc2ccccc2Cl)c1=O)NCc1ccc2c(c1)OCO2,-,.,-,-,-,-
O=C(NCCNC1CCCCC1)c1ccco1,?,-,3.5µM,?,45µM,-
Cc1ccc(NC(=S)N(CCCN2CCOCC2)Cc2ccco2)cc1,-,?,-,-,40µM,-
CCC(=O)Nc1sc2c(c1C#N)CC(C)(CC)OC2 (stereo unspecified),-,?,-,-,-[12.7 µM],-
CCOc1ccc(N2C(=O)c3cccnc3C2=O)cc1,56µM,-,?,-,-,-
O=C(NNc1ccc(Cl)cc1)c1c(F)cccc1Cl,-,-,-,-,45µM,-
NCCCNCCCCNCCCN,.,-,-,-,13µM!,-
CCN1CNC(=S)N(C(C)c2ccccc2)C1 (stereo unspecified),-,-,-,-,?,-
CCOC(=O)CNC(=O)CSc1nnc(SCC(=O)NCC(=O)OCC)s1,-,-,-,-,18µM,-
CSc1nc(N)nc(C2CC2)n1,-,-,-,-,-,-
SMILES,BAZ2B block,PLK1 PBD inh,JMJD2A Tudor inh,HP1b binding inh,G9a inh,VDR inh
COc1cc(C(O)c2nc(-c3ccc(N(C)C)cc3)cs2)ccc1F (stereo unspecified),.,-,.,.,.,.
CCn1ccnc1CN1CCC(n2nccc2NC(=O)c2ccccc2OC)CC1,-,-,-,-,?,-
O=C(NC(=S)Nc1cccc2cc(O)ccc12)c1ccco1,?,-,-,-,15.8µM,-
Cc1ccc(S(=O)(=O)N2CCC(C(=O)NNC(=O)C3CC3)CC2)cc1Cl,-,-,-,-,-,-
CC(C(Sc1ccccc1N)c1ccccc1)[N+](=O)[O-] (stereo unspecified),-,1.9µM,20µM,?,3.2µM,18µM
COCCOCCn1c(/C=C/c2ccccc2)nc2ccccc21,-,19µM,?,-,-,?
Cc1nnc(SCC(=O)NC2CCCCC2)[nH]c1=O,-,-,-,-,?,-
CCCCCn1c(N2CCN(c3cccc(Cl)c3)CC2)nc2c1c(=O)[nH]c(=O)n2C,-,-,?,-,-,-
CCn1c(C)nc2cc(C(=O)N/N=C/c3ccc(O)c(O)c3O)ccc21,11µM,8.4µM,6.3µM,8.9µM,2µM,-
c1ccc(COc2cccc(CN3CCCCC3)c2)cc1,?,-,25µM,?,35µM,-
CCCOc1ccc(NC(=O)CC2C(=O)N(c3ccc(C)cc3)C(=O)N2C2CCCC2)cc1 (stereo unspecified),-,.,-,-,-,-
CC(=O)c1cccc(NS(=O)(=O)c2ccc(N/C=C/C(=O)c3ccc(F)cc3)cc2)c1,?,-,-,-,8.9µM,-
COc1ccc(NC(=S)NCCc2ccc(S(N)(=O)=O)cc2)c(OC)c1,-,-,-[11.4 µM],-,35.5µM,-
Cc1ccc(CNC(=O)C23CN(Cc4ccccc4)CC2C(c2cccc([N+](=O)[O-])c2)=NO3)cc1 (stereo unspecified),-,-,?,-,?,-
COc1ccccc1/C=C1\SC(=S)N(CCC(=O)N2CCCCC2CCO)C1=O (stereo unspecified),-,-,?,-,?,-
Cc1ccc(S(=O)(=O)N2CN(CC3CCCO3)c3nc4ccccc4nc32)cc1 (stereo unspecified),-,-,-,-,28µM,-
O/N=C1\CCCc2ccc(Cl)cc21,-,-,-,-,-,-
COc1ccc2[nH]c(C)c(CCNc3ccc(C(F)(F)F)cc3[N+](=O)[O-])c2c1,28.2µM,-,22.4µM,?,11.2µM,-
Cc1c(CCO)c(=O)n(-c2ccccc2)n1S(=O)(=O)c1ccc([N+](=O)[O-])cc1,-,?,-,-,?,-
Cc1ccccc1-c1ccc2ncnc(N3CCOCC3)c2c1,.,.,.,.,-[0.501 µM],56µM
COc1ccccc1NNC(=O)c1cc(C(C)(C)C)nn1Cc1ccccc1,?,-,-,-,13µM,-
O=C(Cc1cccc2ccccc12)N1CCCc2ccccc21,-,-,-,-,-,-
COCCCn1c(C(=O)Nc2ccc3c(c2)OCO3)cc2c(=O)n3cccc(C)c3nc21,.,-,.,.,.,.
Cc1cccc(N2CCN(C(=O)c3ccc4c(c3)NC(=O)C(CSCc3cccc(F)c3)N4)CC2)c1C (stereo unspecified),?,.,.,.,10µM,.
Cc1ccc([C@@H]2[C@@H]3C(=O)N(C)C(=O)[C@@H]3[C@]3(C)C(=O)N(CCO)CC(=O)N23)o1,-,-,-,-,44.7µM,-
Brc1ccc(OCCN2CCOCC2)cc1,?,-,0.891µM,?,28.2µM,-
COc1ccc(C(=O)CSc2nnc3ccccn23)cc1OC,-,-,-,-,-,-
COC(=O)c1cccc(NC(=S)Nc2cc(Cl)ccc2OC)c1,-,?,-,?,.,-
Oc1ccc(-c2csc(Nc3ccccn3)n2)cc1O,40µM,?,56µM,14µM,11µM,-
Cc1sc2nc3ccc(N4CCCCC4)nn3c(=O)c2c1C,-,?,-,-,32µM,-

# Screens: PubChem BioAssay, National Center for Advancing Translational Sciences (NCATS)
